This is an account of results in PubChem BioAssay (Tox21).

Records with an inconclusive call do not appear. Values without a mark were called inactive. Active and inactive are the calls of the source. The call rests on the fitted dose curve; in most records, active means well fitted activation curve with a large enough effect in the repeat runs; inconclusive means weak or mixed curves; inactive means no such curve, though single readings can be large or run the other way.
On the % scale 0 is the no-effect control and ±100 the full control effect.

The assay in a line: qHTS assay for small molecules that induce genotoxicity in human embryonic kidney cells expressing luciferase-tagged ATAD5 (AID 651632). Further: nearly all actives have a fitted effect of over 15% in size. As to conditions: HEK293T ATAD5-luciferase induction, 16 h; series mostly up to 83.3 µM; activation: at the top concentration. The text has this: U.S. Tox21 Program National Center for Advancing Translational Sciences [NCATS] NIH Chemical Genomics Center [NCGC] U.S. Environmental Protection Agency [EPA] National Institutes of Environmental Health Sciences [NIEHS] National Toxicology Program [NTP] U.S. Food and Drug Administration [FDA] Tox21 Assay Overview: As cancer cells divide rapidly and during every cell division they need to duplicate their genome by DNA replication. The failure to do so results in the cancer cell death. Based on this concept, many chemotherapeutic agents were developed but have limitations such as low efficacy and severe side effects etc. A new cell based assay was developed to find the compounds that effectively block DNA replication either by directly damaging DNA or by inhibiting other cellular mechanisms. Enhanced Level of Genome Instability Gene 1 (ELG1; human ATAD5) protein levels increase in response to various types of DNA damage. Using a luciferase reporter-gene tagged with ATAD5, a cell-based assay [developed by Kyungjae Myung, NHGRI, NIH] was used to measure the induction of ATAD5 in human embryonic kidney cells (HEK293T). So, increase in luciferase activity can be used to identify the compounds that cause genetic stress.
Tox21 Assay Protocol Summary: For genotoxicity screening, 2,000 cells in 5 uL/well were dispensed into white, solid-bottom 1536-well plates using a Multidrop Combi (Thermo Scientific) dispenser. Following transfer of 23 nL compound or DMSO vehicle by a pin tool, the plates were incubated 16 hr at 37C and 5% CO2. 5 ul Amplite (AAT Bioquest, Inc.) was then added to each plate and following 30 min incubation at room temperature, luciferase activity was quantified on a ViewLux CCD-based plate reader.
(In general: In qHTS, concentration-response curves come from the screen itself.)
With `C=COCCOCCOCCOC=C`, the “activation” value was 2.86%.

Take `O=C(O)Cc1ccc(Cl)cc1Cl`: the “activation” value was 1.82%.

In the case of `CC(C)CC(C)CC(C)CC(C)COC(=O)c1ccccc1C(=O)OCC(C)CC(C)CC(C)CC(C)C` (stereo not given), the “activation” value was 4.09%.

Turning to `COC(=O)[C@@H]1[C@H]2C[C@H]3c4[nH]c5ccccc5c4CCN3C[C@@H]2CC[C@@H]1O`, the “activation” value is 0.221%.

`O=C(Nc1ccc(Cl)c(Cl)c1)C1CC1`: the “activation” value was -2.15%.

In the case of `CC/C=C\CC1=C(C)CCC1=O`, the “activation” value was 3.83%.

As for `FC(F)(F)c1ccccc1-n1ccnc1`, the “activation” value is 2.25%.

On to `C=CCCCCCCCCCCCC`, for which the “activation” value is 1.52%.

In the case of `CC1(C)S[C@@H]2[C@H](N=CN3CCCCCC3)C(=O)N2[C@H]1C(=O)O`, the “activation” value was 6.76%.

Consider `CN=C(NC#N)Nc1ccc(C2=NNC(=O)CC2C)cc1` (stereo not given), for which the “activation” value is 3.98%.

Take `CC(=O)c1ccc2c(c1)Cc1ccccc1-2`: the “activation” value was 7.15%.

Consider `N[C@@H](CCC(=O)Nc1ccc([N+](=O)[O-])cc1)C(=O)O`, for which the “activation” value was 4.22%.

On to `Cc1ccc(C=O)cc1C`, for which the “activation” value is 1.73%.

On to `N#Cc1ccc(C(=O)O)cc1`, for which the “activation” value was -1.24%.

Turning to `Cc1ccccc1OCC(O)CO` (stereo not given), the “activation” value is -0.692%.

Consider `CCNC(=O)C1CC(C)CCC1C(C)C` (stereo not given), for which the “activation” value is -2.63%.

For `BrCc1cccc(Oc2ccccc2)c1`, the “activation” value is 3.9%.

As for `O=C(O)c1cc(Br)c(O)c(Br)c1`, the “activation” value was 1.64%.

In the case of `CC[C@H](C)C(=O)O[C@H]1C[C@H](O)C=C2C=C[C@H](C)[C@H](CC[C@@H](O)C[C@@H](O)CC(=O)O)[C@H]21`, the Potency result is “inactive”.

As to `Brc1ccc(-c2ccccc2)cc1`, the “activation” value is 0.59%.

Consider `CCCCCCN`, for which the “activation” value was -2.59%.

In the case of `CCOC(=O)c1ccc(OC(=O)CCCCCN=C(N)N)cc1`, the “activation” value is -2.71% [at 39.1 µM].

Consider `OCCCCC(O)CO` (stereo not given), for which the “activation” value is 3.23%.

For `CCCCCCCCSCC`, the “activation” value is -1.44%.

Turning to `CC(COC(C)(C)C)OCCCO` (stereo not given), the “activation” value was 4.84%.

For `CCC(CC)CO`, the “activation” value was -0.641%.

With `CC(C)OC(=O)CCCCC(=O)OC(C)C`, the “activation” value was 2.92%.

`C=C(C)C(=O)OCCN(CC)CC`: the “activation” value was -1.83%.

For the molecule `CC1COc2ccccc2N1` (stereo not given), the “activation” value is -1.23%.

In the case of `CCc1ccc(C=O)cc1`, the “activation” value is 0.888%.

In the case of `O=C(NCCN1CCOCC1)c1ccc(Cl)cc1`, the Potency result was “inactive”.

Turning to `C=Cc1ccccn1`, the “activation” value was -1.76% [at 95.3 µM].

`Cc1c(I)c(=O)n(-c2ccccc2)n1C`: the “activation” value was 4.37%.

On to `CC(C)=CCOC(=O)c1ccccc1`, for which the “activation” value was -1.15%.

On to `O=C(NCCc1c[nH]c2ccccc12)c1cccnc1`, for which the “activation” value was 4.88%.

For `CO[C@@H]1[C@@H](OC(N)=O)[C@@H](O)[C@H](Oc2ccc3c(O)c(NC(=O)c4ccc(O)c(CC=C(C)C)c4)c(=O)oc3c2C)OC1(C)C`, the “activation” value was 1.33% [at 39.1 µM].

With `O=S(=O)(O)c1ccc2cc(O)c(S(=O)(=O)O)cc2c1`, the “activation” value is -1.69%.

Turning to `CC(C)(C)NC(N)=O`, the “activation” value was 1.05%.

Regarding `CC(=O)OC(C)OC(=O)C(C)c1ccc(-c2ccccc2)c(F)c1` (stereo not given), the Potency entry is “inactive”.

In the case of `CC(=O)N[C@@H](CCC(=O)O)C(=O)O`, the “activation” value was 3.56%.
